Consider 40 molecules from PubChem BioAssay (Tox21).

Results filed as inconclusive are left out. Values without a mark were called inactive. Calls of active or inactive are those of the source. Calls come from the whole dose curve.
% is set by controls: 0 for no effect and ±100 for the full control effect; potency is the fitted concentration of half-maximal effect.

For the assay, the target named is Peroxisome proliferator-activated receptor gamma (Homo sapiens) (UniProt P37231). Nature of the assay: qHTS assay to identify small molecule antagonists of the peroxisome proliferator-activated receptor gamma (PPARg) signaling pathway (AID 743191). Note: nearly all actives have a fitted effect of over 30% in size. The conditions noted are these: HEK293H PPARg-UAS-bla, beta-lactamase ratio, antagonist, 17 h; series mostly up to 62.6 µM; ratio activity, negative = inhibition: at the top concentration. The source says: U.S. Tox21 Program National Center for Advancing Translational Sciences [NCATS] NIH Chemical Genomics Center [NCGC] U.S. Environmental Protection Agency [EPA] National Institutes of Environmental Health Sciences [NIEHS] National Toxicology Program [NTP] U.S. Food and Drug Administration [FDA] Tox21 Assay Overview: The peroxisome proliferator-activated receptors (PPARs) are lipid-activated transcription factors of the nuclear receptor superfamily with three distinct subtypes namely PPAR alpha, PPAR delta (also called PPAR beta) and PPAR gamma (PPARg). All these subtypes heterodimerize with Retinoid X receptor (RXR) and these heterodimers regulate transcription of various genes. PPAR-gamma receptor (glitazone receptor) is involved in the regulation of glucose and lipid metabolism. To identify the compounds that inhibit PPAR-gamma signaling, GeneBLAzer PPAR gamma UAS-bla HEK293H cell line (Invitrogen, Carlsbad, CA, USA) containing a beta-lactamase reporter gene under control of an Upstream Activator Sequence (UAS) was used to screen the Tox21 compound library.
Peroxisome proliferator-activated receptor gamma (Homo sapiens), sequence (P37231 whole entry, looked up): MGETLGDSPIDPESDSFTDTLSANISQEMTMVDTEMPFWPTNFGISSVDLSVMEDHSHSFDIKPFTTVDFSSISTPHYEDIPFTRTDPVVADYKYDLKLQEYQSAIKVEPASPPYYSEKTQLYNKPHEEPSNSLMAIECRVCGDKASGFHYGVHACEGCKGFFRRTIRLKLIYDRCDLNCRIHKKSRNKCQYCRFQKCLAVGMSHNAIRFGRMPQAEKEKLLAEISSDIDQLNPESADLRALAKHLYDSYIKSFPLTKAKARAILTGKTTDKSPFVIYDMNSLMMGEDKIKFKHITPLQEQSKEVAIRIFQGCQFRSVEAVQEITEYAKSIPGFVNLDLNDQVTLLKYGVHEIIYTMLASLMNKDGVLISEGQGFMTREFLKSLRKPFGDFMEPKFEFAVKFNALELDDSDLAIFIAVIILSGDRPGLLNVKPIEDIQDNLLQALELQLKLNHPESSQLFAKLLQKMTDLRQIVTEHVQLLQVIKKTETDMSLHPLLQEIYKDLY
Tox21 Assay Protocol Summary: PPARg-bla cells were dispensed at 3000 cells/6uL/well in 1536-well black wall/clear bottom plates using a Multidrop Combi (Thermo Fisher Scientific, Waltham, MA) dispenser. After the assay plates were incubated at 37C and 5% CO2 for 5 h, 23 nL of compounds dissolved in DMSO, positive controls or DMSO only was transferred to the assay plate by a Pintool station (Kalypsys, San Diego, CA). The assay plates were incubated at 37C for 17 h. After 1 uL of LiveBLAzerTM B/G FRET substrate was added using a Bioraptr Flying Reagent Dispenser (FRD) workstation (Beckman Coulter, Indianapolis, IN, USA), the plates were incubated at room temperature for 1 h, and fluorescence intensity was measured by an Envision plate reader (PerkinElmer, Shelton, CT).
For orientation: qHTS replaces the single test concentration by a dilution series.
With `CCOC(=O)CCC(=O)OCC`, the “ratio activity, negative = inhibition” value is 0.366%. The same measure, in the same setting: as for `CC(C#N)(CCC(=O)O)N=NC(C)(C#N)CCC(=O)O` (stereo not given), the figure is -1.13%; as for `CCCCCCCCCCCCCCCCCCO`, -2.44%; as for `CCC(=O)OCc1ccccc1`, 11.2%. For `CC(N)C12CC3CC(CC(C3)C1)C2` (stereo not given), the “ratio activity, negative = inhibition” value was 0.887%.

Turning to `CCCCOCCOC(=O)CCCCCCCCC(=O)OCCOCCCC`, the “ratio activity, negative = inhibition” value was -3.67%. Regarding `Nc1ccn([C@@H]2O[C@H](CO)[C@@H](O)[C@@H]2O)c(=O)n1`, the “ratio activity, negative = inhibition” value is -2.11%. Still for that read-out and setting: as for `O=C(O)c1cn(C2CC2)c2cc(N3CCNCC3)c(F)cc2c1=O`, the figure is 12%. On the same count and under the same terms, next, `NCCCC[C@H](N[C@@H](CCc1ccccc1)C(=O)O)C(=O)N1CCC[C@H]1C(=O)O`: 4.24%; `O=C(O)Cc1csc(-c2ccc(Cl)cc2)n1`: 3.26%.

On to `C=CCOCC(O)CO` (stereo not given), for which the “ratio activity, negative = inhibition” value is -8.3%. With `OCCCCCO`, the “ratio activity, negative = inhibition” value is 6.12% [at 81.1 µM]. Turning to `CC(=O)O[C@@]12CO[C@@H]1C[C@H](O)[C@@]1(C)C(=O)[C@H](O)C3=C(C)[C@@H](OC(=O)[C@H](O)[C@@H](NC(=O)OC(C)(C)C)c4ccccc4)C[C@@](O)([C@@H](OC(=O)c4ccccc4)[C@H]21)C3(C)C`, the “ratio activity, negative = inhibition” value was -9.84%. Same read-out and setting: as for `O=C1c2ccccc2C(=O)c2cc(O)ccc21`, the figure is -0.848%. With `CC(=O)c1ccccc1[N+](=O)[O-]`, the “ratio activity, negative = inhibition” value was 11.9%. On the same count and under the same terms, as for `CCOC(=O)COC(=O)c1ccccc1C(=O)OCC`, the figure is 3%. The same measure, in the same setting: next, `Cc1nc2ccc(CN(C)c3ccc(C(=O)N[C@@H](CCC(=O)O)C(=O)O)s3)cc2c(=O)[nH]1`: -11.4%; `CCCC(C)C(=O)OCC` (stereo not given): 0.242%; `CCCCS(=O)(=O)N[C@@H](Cc1ccc(OCCCCC2CCNCC2)cc1)C(=O)O`: 11.9%. Same read-out and setting: next, `NC(=O)Cc1cccc2ccccc12`: 0.891%.

Consider `C=C[Si](OC(C)=O)(OC(C)=O)OC(C)=O`, for which the “ratio activity, negative = inhibition” value is 7.75%. Same read-out and setting: next, `CC(C)C1CCC(O)CC1` (stereo not given): 0.15%; `COc1c(N2CCNC(C)C2)c(F)cc2c(=O)c(C(=O)O)cn(C3CC3)c12` (stereo not given): 10.4%. `O=S(=O)(O)c1cccc2ccccc12`: the “ratio activity, negative = inhibition” value is 2.66%.

`CCCOC(=O)CC`: the “ratio activity, negative = inhibition” value was -12.1%. On the same count and under the same terms, as for `CCC(C)(CCCC(C)C)OC(C)=O` (stereo not given), the figure is 7.73%; as for `CCOC(=O)C(=O)CCCCCCl`, 0.977%.

As to `CCCC[N+](C)(CCCC)CCCC`, the “ratio activity, negative = inhibition” value was 13%. The same measure, in the same setting: as for `CCOC(=O)c1cnc2c(cnn2CC)c1NN=C(C)C`, the figure is 28.5%.

Regarding `O=C(c1ccccc1O)c1ccccc1O`, the Potency was 43.2 µM (active). Regarding `COCCOC[C@H](CC1(C(=O)NC2CCC(C(=O)O)CC2)CCCC1)C(=O)Oc1ccc2c(c1)CCC2` (stereo not given in full), the “ratio activity, negative = inhibition” value was 14.4%. On the same count and under the same terms, as for `C1CCC2(CCCCO2)OC1`, the figure is 21.9%; as for `CC(=O)Nc1ccc(OCC(O)CNC(C)C)cc1` (stereo not given), 12.5%. On to `CCCCN(CCC(=O)OCC)C(C)=O`, for which the “ratio activity, negative = inhibition” value was 20.1%. The same measure, in the same setting: as for `CNCCO`, the figure is 10.4%. Same read-out and setting: as for `O=C(O)CC(C(=O)O)S(=O)(=O)O` (stereo not given), the figure is 2.46%; as for `O=C(O)c1cc(C(=O)O)cc(C(=O)O)c1`, 4.12% [at 81.1 µM].

`CCCCCCC#CC(=O)OC`: the “ratio activity, negative = inhibition” value was 3.67%. With `CC(C)(N)C#N`, the “ratio activity, negative = inhibition” value was -13.8% [at 81.1 µM]. Turning to `CC[C@H]1OC(=O)[C@H](C)[C@@H](O[C@H]2C[C@@](C)(OC)[C@@H](O)[C@H](C)O2)[C@H](C)[C@@H](O[C@@H]2O[C@H](C)C[C@H](N(C)C)[C@H]2O)[C@](C)(OC)C[C@@H](C)C(=O)[C@H](C)[C@@H](O)[C@]1(C)O`, the “ratio activity, negative = inhibition” value is -23% [at 81.1 µM].
